Assay [1] addresses Tyrosine-protein kinase SYK (Homo sapiens) (UniProt P43405). Particulars: at 10 µM.
Assay [2] addresses T1, Mitogen-activated protein kinase kinase kinase 7 (Homo sapiens) (UniProt O43318).
T1 sequence (whole entry): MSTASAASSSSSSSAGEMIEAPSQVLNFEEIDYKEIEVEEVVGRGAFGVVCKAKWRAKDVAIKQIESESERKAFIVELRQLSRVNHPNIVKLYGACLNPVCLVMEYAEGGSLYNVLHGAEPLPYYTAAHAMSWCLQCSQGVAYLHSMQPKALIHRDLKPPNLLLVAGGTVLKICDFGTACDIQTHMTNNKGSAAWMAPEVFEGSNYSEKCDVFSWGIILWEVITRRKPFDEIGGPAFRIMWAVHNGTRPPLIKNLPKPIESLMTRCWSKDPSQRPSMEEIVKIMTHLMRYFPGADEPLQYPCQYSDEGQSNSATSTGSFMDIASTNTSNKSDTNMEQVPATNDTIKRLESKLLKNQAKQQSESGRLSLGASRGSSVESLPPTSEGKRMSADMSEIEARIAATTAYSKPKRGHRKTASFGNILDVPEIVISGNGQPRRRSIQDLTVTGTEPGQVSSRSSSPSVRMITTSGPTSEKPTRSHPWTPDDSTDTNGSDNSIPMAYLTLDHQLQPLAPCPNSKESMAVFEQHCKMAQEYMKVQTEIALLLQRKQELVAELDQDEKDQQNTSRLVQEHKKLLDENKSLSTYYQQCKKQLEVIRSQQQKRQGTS
Conditions: at 1 µM.

In assay [3] the target is T1, Mitogen-activated protein kinase kinase kinase 7 (Homo sapiens). Particulars: at 10 µM.
Assay [4] deals with T2, Serine/threonine-protein kinase TAO1 (Homo sapiens) (UniProt Q7L7X3).
T2 sequence (whole entry): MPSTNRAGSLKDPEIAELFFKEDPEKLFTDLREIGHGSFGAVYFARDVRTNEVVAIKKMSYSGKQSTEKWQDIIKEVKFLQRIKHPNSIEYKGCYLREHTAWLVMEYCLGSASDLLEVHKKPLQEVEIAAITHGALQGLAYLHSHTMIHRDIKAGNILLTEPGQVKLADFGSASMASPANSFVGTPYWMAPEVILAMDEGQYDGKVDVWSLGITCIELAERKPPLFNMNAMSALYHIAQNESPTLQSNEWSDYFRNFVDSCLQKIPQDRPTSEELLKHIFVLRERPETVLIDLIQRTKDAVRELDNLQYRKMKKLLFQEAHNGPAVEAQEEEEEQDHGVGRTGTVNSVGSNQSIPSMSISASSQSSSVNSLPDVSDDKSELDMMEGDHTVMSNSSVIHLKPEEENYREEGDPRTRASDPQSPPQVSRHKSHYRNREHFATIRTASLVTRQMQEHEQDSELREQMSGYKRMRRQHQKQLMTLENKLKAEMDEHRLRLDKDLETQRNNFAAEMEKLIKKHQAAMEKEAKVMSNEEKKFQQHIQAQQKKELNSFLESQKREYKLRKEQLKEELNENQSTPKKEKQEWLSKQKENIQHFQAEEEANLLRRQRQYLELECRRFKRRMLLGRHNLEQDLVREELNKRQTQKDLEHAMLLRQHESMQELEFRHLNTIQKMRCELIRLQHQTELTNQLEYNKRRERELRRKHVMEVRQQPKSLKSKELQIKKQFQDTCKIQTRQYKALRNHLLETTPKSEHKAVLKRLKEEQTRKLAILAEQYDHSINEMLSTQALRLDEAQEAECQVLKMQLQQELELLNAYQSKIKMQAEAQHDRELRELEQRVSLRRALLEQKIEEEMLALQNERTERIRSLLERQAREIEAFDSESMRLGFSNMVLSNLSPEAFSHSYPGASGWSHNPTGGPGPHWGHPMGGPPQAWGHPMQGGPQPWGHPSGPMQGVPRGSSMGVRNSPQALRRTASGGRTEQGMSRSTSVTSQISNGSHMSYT
Particulars: at 1 µM.

Assay [5] has as its target T2, Serine/threonine-protein kinase TAO1 (Homo sapiens). Particulars: at 10 µM.
Assay [6] deals with T3, Serine/threonine-protein kinase TAO2 (Homo sapiens) (UniProt Q9UL54).
T3 sequence (whole entry): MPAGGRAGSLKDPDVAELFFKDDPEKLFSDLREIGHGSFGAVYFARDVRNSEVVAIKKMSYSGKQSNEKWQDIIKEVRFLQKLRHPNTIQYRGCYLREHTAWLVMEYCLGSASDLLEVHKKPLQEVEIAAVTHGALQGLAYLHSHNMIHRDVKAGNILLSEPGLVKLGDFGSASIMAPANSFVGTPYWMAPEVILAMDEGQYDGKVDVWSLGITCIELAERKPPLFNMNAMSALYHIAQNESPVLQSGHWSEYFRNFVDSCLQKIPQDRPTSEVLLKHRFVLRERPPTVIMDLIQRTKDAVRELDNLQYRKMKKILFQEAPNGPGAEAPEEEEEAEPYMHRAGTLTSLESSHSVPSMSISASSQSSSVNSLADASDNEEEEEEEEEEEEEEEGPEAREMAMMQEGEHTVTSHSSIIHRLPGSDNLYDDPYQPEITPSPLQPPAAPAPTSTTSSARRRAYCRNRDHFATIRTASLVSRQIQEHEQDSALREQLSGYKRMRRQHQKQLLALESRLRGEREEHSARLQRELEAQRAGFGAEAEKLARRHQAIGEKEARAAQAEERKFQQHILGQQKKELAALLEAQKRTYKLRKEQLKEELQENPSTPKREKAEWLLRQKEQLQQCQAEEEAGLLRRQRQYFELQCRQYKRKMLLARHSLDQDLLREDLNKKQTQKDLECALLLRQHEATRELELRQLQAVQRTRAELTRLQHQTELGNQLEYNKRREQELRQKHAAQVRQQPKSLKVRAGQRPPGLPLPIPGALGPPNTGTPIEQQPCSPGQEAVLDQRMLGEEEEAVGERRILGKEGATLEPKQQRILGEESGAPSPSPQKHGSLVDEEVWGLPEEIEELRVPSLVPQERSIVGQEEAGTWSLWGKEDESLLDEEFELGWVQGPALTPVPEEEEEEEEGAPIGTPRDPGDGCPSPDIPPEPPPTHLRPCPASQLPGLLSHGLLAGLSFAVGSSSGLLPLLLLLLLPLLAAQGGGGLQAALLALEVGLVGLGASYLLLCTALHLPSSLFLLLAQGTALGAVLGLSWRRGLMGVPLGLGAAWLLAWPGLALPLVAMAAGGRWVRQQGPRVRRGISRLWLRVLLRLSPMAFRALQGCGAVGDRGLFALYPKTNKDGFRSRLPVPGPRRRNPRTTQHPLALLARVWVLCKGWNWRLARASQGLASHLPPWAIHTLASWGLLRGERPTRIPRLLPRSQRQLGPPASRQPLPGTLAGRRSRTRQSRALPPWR
Conditions: at 1 µM.

For assay [7], the target named is T3, Serine/threonine-protein kinase TAO2 (Homo sapiens). Particulars: at 10 µM.
The target in assay [8] is T4, Serine/threonine-protein kinase TAO3 (Homo sapiens) (UniProt Q9H2K8).
T4 sequence (whole entry): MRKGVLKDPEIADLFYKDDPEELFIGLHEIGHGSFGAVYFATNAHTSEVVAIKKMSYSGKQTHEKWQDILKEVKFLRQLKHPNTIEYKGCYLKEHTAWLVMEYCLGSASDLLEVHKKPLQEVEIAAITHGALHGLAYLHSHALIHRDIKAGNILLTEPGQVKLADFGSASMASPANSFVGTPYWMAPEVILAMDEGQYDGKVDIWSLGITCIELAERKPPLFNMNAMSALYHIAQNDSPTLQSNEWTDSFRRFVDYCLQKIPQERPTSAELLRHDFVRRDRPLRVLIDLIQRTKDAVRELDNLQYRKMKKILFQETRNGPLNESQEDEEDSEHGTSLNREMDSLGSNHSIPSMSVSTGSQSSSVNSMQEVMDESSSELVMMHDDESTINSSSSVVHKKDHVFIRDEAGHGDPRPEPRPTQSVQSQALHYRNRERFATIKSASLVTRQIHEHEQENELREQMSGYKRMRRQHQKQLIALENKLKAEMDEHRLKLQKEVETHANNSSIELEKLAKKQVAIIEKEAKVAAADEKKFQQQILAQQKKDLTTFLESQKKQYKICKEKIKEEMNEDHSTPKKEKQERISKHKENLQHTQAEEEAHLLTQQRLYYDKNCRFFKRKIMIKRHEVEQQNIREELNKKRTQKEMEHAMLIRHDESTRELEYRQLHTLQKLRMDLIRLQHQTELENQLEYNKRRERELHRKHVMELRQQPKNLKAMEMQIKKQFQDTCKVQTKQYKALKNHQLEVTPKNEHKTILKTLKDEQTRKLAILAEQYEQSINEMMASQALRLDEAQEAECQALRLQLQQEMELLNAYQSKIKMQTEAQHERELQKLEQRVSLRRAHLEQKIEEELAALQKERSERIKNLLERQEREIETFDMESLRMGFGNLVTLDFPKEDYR
Conditions: at 1 µM.

In assay [9] the target is T4, Serine/threonine-protein kinase TAO3 (Homo sapiens). Particulars: at 10 µM.
Assay [10] has as its target T5, Serine/threonine-protein kinase TBK1 (Homo sapiens) (UniProt Q9UHD2).
T5 sequence (whole entry): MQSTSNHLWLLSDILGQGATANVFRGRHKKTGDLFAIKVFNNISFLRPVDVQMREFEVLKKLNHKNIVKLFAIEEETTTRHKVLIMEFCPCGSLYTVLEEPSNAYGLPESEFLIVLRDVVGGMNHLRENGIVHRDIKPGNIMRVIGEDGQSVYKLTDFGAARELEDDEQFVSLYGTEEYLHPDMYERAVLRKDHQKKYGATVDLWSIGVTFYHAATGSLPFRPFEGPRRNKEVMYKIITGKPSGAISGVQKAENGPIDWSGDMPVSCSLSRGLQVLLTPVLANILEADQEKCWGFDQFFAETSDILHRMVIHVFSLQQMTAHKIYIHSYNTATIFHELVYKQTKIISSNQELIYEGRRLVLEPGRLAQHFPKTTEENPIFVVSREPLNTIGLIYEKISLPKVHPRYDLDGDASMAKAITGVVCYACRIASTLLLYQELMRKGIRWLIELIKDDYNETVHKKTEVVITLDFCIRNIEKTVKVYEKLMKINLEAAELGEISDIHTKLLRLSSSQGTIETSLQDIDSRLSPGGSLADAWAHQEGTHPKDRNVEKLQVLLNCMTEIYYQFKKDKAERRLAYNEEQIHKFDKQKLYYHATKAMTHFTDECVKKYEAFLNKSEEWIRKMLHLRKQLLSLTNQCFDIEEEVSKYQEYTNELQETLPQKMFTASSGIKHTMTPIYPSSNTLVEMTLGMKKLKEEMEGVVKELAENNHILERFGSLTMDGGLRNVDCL
Conditions: at 1 µM.

The target of assay [11] is T5, Serine/threonine-protein kinase TBK1 (Homo sapiens). Conditions: at 10 µM.
Assay [12] has as its target T6, TGF-beta receptor type-1 (Homo sapiens) (UniProt P36897).
T6 sequence (whole entry): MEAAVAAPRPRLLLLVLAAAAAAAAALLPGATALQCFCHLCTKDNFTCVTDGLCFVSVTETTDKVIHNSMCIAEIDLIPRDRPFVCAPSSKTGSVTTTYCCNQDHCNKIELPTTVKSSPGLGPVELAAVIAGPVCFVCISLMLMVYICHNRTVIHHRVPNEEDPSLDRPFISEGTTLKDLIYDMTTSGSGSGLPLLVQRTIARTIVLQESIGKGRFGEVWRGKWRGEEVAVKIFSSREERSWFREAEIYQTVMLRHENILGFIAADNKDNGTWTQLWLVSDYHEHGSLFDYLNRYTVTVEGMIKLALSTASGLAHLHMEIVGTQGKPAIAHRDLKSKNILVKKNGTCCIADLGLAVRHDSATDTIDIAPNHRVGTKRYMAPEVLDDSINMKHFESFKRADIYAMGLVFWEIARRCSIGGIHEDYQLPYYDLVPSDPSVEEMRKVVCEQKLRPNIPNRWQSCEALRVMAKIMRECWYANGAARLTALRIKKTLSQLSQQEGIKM
Particulars: at 1 µM.

Assay [13] deals with T6, TGF-beta receptor type-1 (Homo sapiens). Conditions: at 10 µM.
Assay [14] addresses T7, Inhibitor of nuclear factor kappa-B kinase subunit beta (Homo sapiens) (UniProt O14920).
T7 sequence (whole entry): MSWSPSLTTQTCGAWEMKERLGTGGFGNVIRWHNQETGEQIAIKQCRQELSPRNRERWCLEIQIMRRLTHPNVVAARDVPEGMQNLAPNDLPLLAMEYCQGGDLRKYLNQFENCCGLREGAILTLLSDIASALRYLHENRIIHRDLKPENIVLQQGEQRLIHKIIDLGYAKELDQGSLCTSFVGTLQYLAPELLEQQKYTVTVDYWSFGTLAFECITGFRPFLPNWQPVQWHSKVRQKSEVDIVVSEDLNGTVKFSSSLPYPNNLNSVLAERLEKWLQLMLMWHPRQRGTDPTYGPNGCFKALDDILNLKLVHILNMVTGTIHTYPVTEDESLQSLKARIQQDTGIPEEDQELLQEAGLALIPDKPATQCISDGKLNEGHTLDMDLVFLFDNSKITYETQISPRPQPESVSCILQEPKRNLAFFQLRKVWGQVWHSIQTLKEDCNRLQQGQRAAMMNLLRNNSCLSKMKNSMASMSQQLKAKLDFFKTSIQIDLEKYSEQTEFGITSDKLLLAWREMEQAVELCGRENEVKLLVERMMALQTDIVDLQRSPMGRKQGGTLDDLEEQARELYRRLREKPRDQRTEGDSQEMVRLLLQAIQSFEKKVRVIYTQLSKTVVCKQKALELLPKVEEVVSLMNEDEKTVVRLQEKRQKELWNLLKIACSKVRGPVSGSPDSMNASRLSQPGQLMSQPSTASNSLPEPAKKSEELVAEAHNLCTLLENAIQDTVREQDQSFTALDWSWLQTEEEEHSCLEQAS
Particulars: at 1 µM.

Assay [15] addresses T7, Inhibitor of nuclear factor kappa-B kinase subunit beta (Homo sapiens). Conditions: at 10 µM.
In assay [16] the target is Insulin receptor (Homo sapiens) (UniProt P06213). Particulars: at 1 µM.
Chain of Insulin receptor (Homo sapiens) (P06213 28-758 limits assumed): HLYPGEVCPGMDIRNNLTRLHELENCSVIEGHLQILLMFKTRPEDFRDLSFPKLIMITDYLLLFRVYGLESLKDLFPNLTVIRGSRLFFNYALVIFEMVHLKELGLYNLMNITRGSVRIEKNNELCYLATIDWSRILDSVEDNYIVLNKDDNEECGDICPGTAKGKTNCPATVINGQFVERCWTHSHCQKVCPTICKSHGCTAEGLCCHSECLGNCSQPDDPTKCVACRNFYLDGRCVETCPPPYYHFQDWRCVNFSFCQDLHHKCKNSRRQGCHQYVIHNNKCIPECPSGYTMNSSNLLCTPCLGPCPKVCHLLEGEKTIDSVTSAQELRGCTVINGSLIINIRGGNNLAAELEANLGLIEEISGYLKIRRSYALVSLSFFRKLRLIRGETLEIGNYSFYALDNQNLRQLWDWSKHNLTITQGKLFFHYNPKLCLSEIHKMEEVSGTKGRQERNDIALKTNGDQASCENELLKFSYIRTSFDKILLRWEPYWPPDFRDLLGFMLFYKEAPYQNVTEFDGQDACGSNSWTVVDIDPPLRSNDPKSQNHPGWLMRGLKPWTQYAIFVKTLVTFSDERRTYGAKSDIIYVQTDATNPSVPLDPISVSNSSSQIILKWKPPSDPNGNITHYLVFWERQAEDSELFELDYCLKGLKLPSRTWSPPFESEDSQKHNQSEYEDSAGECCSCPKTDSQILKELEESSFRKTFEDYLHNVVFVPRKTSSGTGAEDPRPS
Chain of Insulin receptor (Homo sapiens) (P06213 763-1382 limits assumed): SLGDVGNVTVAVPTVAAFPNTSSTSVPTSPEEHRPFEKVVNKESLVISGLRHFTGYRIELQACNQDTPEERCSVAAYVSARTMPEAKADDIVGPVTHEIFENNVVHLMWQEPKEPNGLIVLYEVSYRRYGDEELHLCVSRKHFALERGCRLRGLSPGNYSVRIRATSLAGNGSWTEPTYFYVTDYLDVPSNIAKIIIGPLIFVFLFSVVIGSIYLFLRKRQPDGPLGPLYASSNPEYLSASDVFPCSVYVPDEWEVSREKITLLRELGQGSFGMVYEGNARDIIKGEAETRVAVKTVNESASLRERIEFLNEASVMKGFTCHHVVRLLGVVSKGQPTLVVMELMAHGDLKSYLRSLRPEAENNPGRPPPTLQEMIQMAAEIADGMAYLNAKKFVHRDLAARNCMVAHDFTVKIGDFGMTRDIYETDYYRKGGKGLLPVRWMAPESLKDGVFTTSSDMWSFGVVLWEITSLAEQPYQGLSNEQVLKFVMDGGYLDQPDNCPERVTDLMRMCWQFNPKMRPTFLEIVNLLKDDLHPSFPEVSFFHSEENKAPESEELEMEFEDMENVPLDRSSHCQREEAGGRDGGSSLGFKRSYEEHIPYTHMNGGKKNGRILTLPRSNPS

As for `O=c1cc(N2CCOCC2)oc2c1ccc1ccccc12`, the residual activity in assay [1] worked out at 94%; in [2], 93%; in assay [3], 90%; in assay [4] it was 102%; in [5], 87%; in [6] it was 98%. Besides, the residual activity in assay [7] turned out to be 96%; in assay [8], 98%; in assay [9] it was 95%; in [10], 77%; in assay [11], 71%; in assay [12], 89%. Moreover, the residual activity was determined as 88% in assay [13], 96% in [14], 94% in assay [15] and 108% in assay [16].

These data come from ChEMBL document CHEMBL2218924, “A broad activity screen in support of a chemogenomic map for kinase signalling research and drug discovery” (Biochem J, 2013).
